Measured values reported in PubChem BioAssay (NCI).
The panel holds about 83,000 compounds, 20% with a hit somewhere; the sample as a whole holds those more often.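 Single-dose data. Exposure time 48 hours. Values below 10 considered active.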 A number with no mark means an inactive call. Calls of active or inactive are those of the source.

tested on: MDA-MB-468 breast; assay: NCI-60 one-dose screen, 48 h (100 = growth as untreated, 0 = no growth, -100 = all killed); conditions: 10 µM unless noted

Structure (SMILES) | growth
Cc1ccc(-c2nc(C#N)c(S(=O)(=O)n3nc(-c4ccccc4)cc3N)o2)cc1 | 63.1%
CCOC(=O)C#Cc1c(CC(=O)OCC)nnn1[C@H]1O[C@@H](CO)[C@@H]2OC(C)(C)O[C@@H]21 | 10.6%
O=c1nc(-c2ccccc2)c2cc(-c3ccc(N4CCCC4)nc3)ccc2[nH]1 | 48.4%
CC(C)(C)OC(=O)N1C/C(=C\c2ccoc2)C(=O)/C(=C/c2ccoc2)C1 | 97.3%
NC(N)=NS(=O)(=O)c1ccc(N=NC2C(=O)NN(c3ccccc3)C2=O)cc1 (stereo not given) | 96.6%
NC(=N\N=C/c1ccc(O)cc1)/C(N)=N\N=C/c1ccc(O)cc1 | 103%
O=C(O)c1cn(C2CC2)c2cc(N3CCN(C(=O)c4cc(-c5ccc(Cl)cc5)nc5ccccc45)CC3)c(F)cc2c1=O | 99%
COc1cc2oc(-c3cccc(NC(=O)c4cc(NC(=O)[C@H](C)N)ccc4Cl)c3)cc(=O)c2c(OC)c1OC | 91.1%
Oc1cccc(-c2nc(-c3n[nH]c(=S)n3-c3ccccc3)cc3c2[nH]c2ccccc23)c1 | 9.85% (active)
COc1cc(-c2cc(-c3ccc(N(C)C)cc3)nc(N3CCC(O)CC3)c2C#N)cc(OC)c1OC | -21.2% (active)
O=C(Nc1ccccc1)Nc1cccc(-n2cc(-c3ccncc3)c(-c3ccc(O)c(Cl)c3)n2)c1 | 54.8%
CCCCC[C@H](O)C/C=C1/C(=O)C=C[C@@H]1C/C=C\CCCC(=O)O | 67.4%
N#C/C(=C/C=C/c1cccc(Cl)c1)S(=O)c1ccccc1 (stereo not given) | -46% (active)
O=[N+]([O-])c1ccc2nc3c4ccccc4c4ccccc4c3nc2c1 | 75.2%
CN1CCN(Cc2ccc(/C=N/Nc3ccnc4cc(Cl)ccc34)cc2)CC1 | 77.1%
COc1ccc(C2CC(c3ccc(Nc4nc(NCCO)nc(Nc5ccc(Cl)cc5)n4)cc3)=Nc3c(N)nc(N)nc3N2)cc1 (stereo not given) | -23% (active)
Cc1ccc(-c2cc(-c3nnc(SCC(=O)c4ccccc4)o3)c3ccccc3n2)cc1 | 115%
NC1=C(C/C(N)=N\O)C(c2ccccc2Cl)c2c(ccc3ccccc23)O1 (stereo not given) | 61.6%
COc1cc(/C=C/C(=O)N2CCN(C(=O)/C=C/c3cc(OC)c(OC)c(OC)c3)CC2)cc(OC)c1OC | 102%
Cc1csc(/N=C(N)/N=C(\N)c2cccnc2)n1 | 91.9%

Structure (SMILES) | growth
C=C(C=O)[C@@H]1CC=C(C=O)CC1 | 20.2%
COc1ccc(C2=C/C(=C\c3ccccc3O)C(=O)N2Cc2ccccc2)cc1 | 53.7%
CCN1CCN(Cc2cn(-c3ccc(S(N)(=O)=O)cc3)nn2)CC1 | 99.7%
Cn1c2ccccc2c2nn(C(=O)c3ccccc3)c(=O)nc21 | 107%
Cc1ccc(C(=O)c2ccc(CC(=O)N/N=C/c3ccc(O)cc3O)n2C)cc1 | 46.8%
CCNC(=O)N1CCc2c(Br)c3c(c(OC)c2C1Cc1ccc(OC)cc1)OCO3 (stereo not given) | 19.2%
CC[C@H](C)C(=O)O[C@H]1CCC=C2C=C[C@H](C)[C@H](CC[C@@H]3CC=CC(=O)O3)[C@H]21 | 85%
O=C(/C=C/c1ccccc1)c1cccc2ccccc12 | -2.6% (active)
c1ccc(CSc2nnc3c4c5c(sc4nc(-c4cccnc4)n23)CCCCCC5)cc1 | 0.132% (active)
C=CC(=O)Nc1cccc(-c2nc(SC)nc(Nc3ccccc3OC)c2C#N)c1 | 18.2%
COc1cc(/C=C/c2cc(/C=C/c3ccc(O)c(OC)c3)n(-c3ccc(Cl)cc3)c(=O)n2)ccc1O | 76.4%
CCOC(=O)NCCCC(=O)NCCc1ccccc1 | 105%
CCOC(=O)c1sc(N)c(C(=O)OCC)c1C | 59.4%
CCOC(=O)C1=C(NC)OCC1=O | 90.7%
COc1ccc(C(=O)CCC(=O)O)cc1 | 48%
CC(C)C(=O)Nc1ccc([N+](=O)[O-])c(C(F)(F)F)c1 | 61.7%
O=C(/C(=C/c1ccc([N+](=O)[O-])cc1)SCc1ccc(F)cc1)c1ccc(Cl)cc1 | 76.4%
C=C(C)Cn1c(SCC(=O)c2cccs2)nc2sc3c(c2c1=O)CCCC3 | 68.6%
CC(C)NC(=O)OCC#CCOC(=O)NC(C)C | 99.9%
COc1ccc2nc3cc(Cl)ccc3c(NCCCNCCO)c2c1 | -34.1% (active)
